# Screening results as filed in PubChem BioAssay.
# A selection: hits, their analogues and other compounds. The true share with any hit is near 4.8%.
# ssDAF-12 act: activates DAF-12 receptor from parasite S. stercoralis. HEK293 ssDAF-12/GRIP1 lit1-tk-luc reporter, luminescence; % of 3 µM dafachronic acid response. activation, % at 6.8 µM. 1% of 370,000 active;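 active means activation above the mean over all tested compounds plus 3 SD, cut at about 0.9% in these data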;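 further: 0% = DMSO-only wells and 100% = 3 µM delta7-dafachronic acid wells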
# hgDAF-12 ag: agonists of H. glycines DAF-12 nuclear receptor | activation, % at 6.8 µM | AID 687014 | HEK293 GAL4-hgDAF12 UAS-luciferase reporter, agonist luminescence; normalized to butyrate control | 1.8% of 370,000 active;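 active means activation above a cutoff set at the mean of all screened compounds plus 3 SD, cut at about 10% in these data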;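 further: 0% = DMSO wells and 100% = sodium butyrate wells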
# SMARCA2 act: activators of SMARCA2 function | AID 652017 | MG213 cells, MMTV-luciferase reporter, dexamethasone, overnight | activation, % at 9.1 µM | 1% of 370,000 active; in the data active means activation above about 7.8%;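 further: 0% = vehicle wells and 100% = reference activator wells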
# hcDAF-12 act: activates DAF-12 receptor from parasite H. contortus. HEK293 hcDAF-12 lit1-tk-luc reporter, luminescence; 0% DMSO, 100% Δ7-dafachronic acid. activation, % at 6.8 µM. 1.4% of 370,000 active. AID 652067;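 active means activation above the mean of all tested compounds plus 3 SD, cut at about 5.5% in these data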;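 further: 100% = response to 3 µM Δ7-dafachronic acid high control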
# DAX1 inh-1: inhibits human nuclear receptor DAX1; P51843; HEK293 Gal4-DAX1 luciferase reporter, luminescence; inhibition, % at 6.75 µM; 0.99% of 340,000 active;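 active means inhibition above the mean over all tested compounds plus 3 SD, cut at about 4.2% in these data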;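 further: 0% = DAX1-transfected cells with DMSO and 100% = empty-vector control cells with DMSO; inhibition shows as a rise in luminescence from relieved DAX1 repression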
# Target sequence (P51843 207-470 limits assumed): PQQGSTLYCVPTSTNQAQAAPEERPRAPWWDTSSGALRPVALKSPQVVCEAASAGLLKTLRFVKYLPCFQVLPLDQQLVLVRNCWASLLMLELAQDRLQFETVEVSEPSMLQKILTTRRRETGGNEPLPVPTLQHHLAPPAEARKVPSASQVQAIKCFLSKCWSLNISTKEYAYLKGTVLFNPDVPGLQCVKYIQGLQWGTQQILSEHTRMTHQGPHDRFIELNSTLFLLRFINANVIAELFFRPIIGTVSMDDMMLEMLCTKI
# DAX1 inh-2: blocks DAX1 repression of SF-1 activated StAR promoter | 1.1% of 370,000 active | AID 652010 | HEK293T StAR-luciferase reporter, SF-1/DAX-1 repression relief | inhibition, % at 6.8 µM;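 active means inhibition above the mean over all tested compounds plus 3 SD, cut at about 3.6% in these data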;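 further: 0% = DAX-1 cells with DMSO and 100% = cells lacking DAX-1 with DMSO; higher inhibition means more luminescence from relief of DAX-1 repression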
# An asterisk follows results filed as active; x = no result shown.
SMILES,ssDAF-12 act,hgDAF-12 ag,SMARCA2 act,hcDAF-12 act,DAX1 inh-1,DAX1 inh-2
COC(=O)c1ccc2nc(C3CCCCC3)c(CC(C)(C)C)n2c1,-1,-1,-5,-1,x,-1
Cc1ccc([N+](=O)[O-])c2c1C(N1CC(C)OC(C)C1)C(C)(C)O2 (stereo not drawn),15*,-2,-5,-2,3,0
O=C(Nc1ccc2ccccc2c1)c1ccc2[nH]c(=O)c(=O)[nH]c2c1,0,2,3,6.1*,1,1
Cc1cc(=O)[nH]c(SCC(=O)NCC2CCCCC2)c1C#N,-1,-1,4,-1,1,0
CCOC(=O)c1cnc(SCC(=O)c2ccc(C)cc2)nc1N,-1,3,1,-1,-1,0
Clc1ccccc1CSc1cc2c(nn1)-c1ccccc1CC2,0,11*,5,4,1,2
CCOc1ccccc1N1C(=O)CC(Sc2ccccc2N)C1=O (stereo not drawn),-1,0,2,0,1,0
COc1ccc(CCNC(=O)C2CCN(S(=O)(=O)c3ccc(NC(C)=O)cc3)CC2)cc1OC,-1,2,-1,-1,1,0
N/C(Cc1cccs1)=N\OC(=O)COc1ccc(Cl)cc1Cl,-1,13*,1,4,1,2
COc1ccc(CC(=O)O/N=C(\N)c2ccccn2)cc1OC,0,1,7,0,1,1
Cc1cc2c(cc1C)NC(=O)CC(c1ccccc1)=N2,0,12*,6,0,3,3
CN1N=C(c2ccc(Cl)cc2)CC(c2ccc(Cl)cc2)C1=O (stereo not drawn),-2,3,0,-2,1,0
COc1ccc([C@H]2CC(=O)C[C@@H](CCn3cc(-c4ccccc4)nn3)O2)cc1,-1,-1,0,-2,x,-2
CCN(CC)CCCC(C)Nc1nccc2cccc(Cl)c12 (stereo not drawn),-1,1,-1,1,1,1
Cc1cccc(C2c3[nH]c4ccccc4c3CCN2Cc2ccc(C)s2)n1 (stereo not drawn),1.0*,4,0,6.4*,0,0
O=c1c2ccccc2nc2ccc(NCc3cccs3)nn12,-1,6,7,2,4.7*,2
CC(C)CSc1nnc(N)s1,-1,0,3,-1,3,1
O=C(O)CN1C(=O)/C(=C/C=C/c2ccccc2)SC1=S,-1,1,1,0,1,0
COc1ccc(/C=C2\SC(=S)N(CCC(=O)Nc3cccc(O)c3)C2=O)cc1,-1,2,0,0,4.8*,1
COc1ccccc1C1CC(c2ccccc2)=NN1S(=O)(=O)c1ccccc1 (stereo not drawn),1,11*,-3,3,-2,0
CC(=O)C1=C(O)C(=O)N(CCc2c[nH]c3ccccc23)C1c1ccc(O)cc1 (stereo not drawn),0,2,2,2,4.4*,0
Cc1ccccc1C(=O)NC[C@@H]1CCCN2CCCC[C@H]12,-2,-2,-3,2,4.5*,0
O=C(O)CSc1nnc2n(-c3ccccc3)c(=O)c3ccccc3n12,-1,-3,-2,-1,5.4*,0
Cc1ccccc1C(=O)Oc1ccccc1N1C(=O)C2CC=CCC2C1=O (stereo not drawn),0,2,-3,1,2,1
CSc1ccc(C=Nn2c(-c3cc(C)[nH]n3)n[nH]c2=S)cc1,-1,-1,-6,-1,x,-1
SMILES,ssDAF-12 act,hgDAF-12 ag,SMARCA2 act,hcDAF-12 act,DAX1 inh-1,DAX1 inh-2
COc1ccc2cc(-c3cc(C(=O)OCC(=O)NC4CCS(=O)(=O)C4)c4ccccc4n3)ccc2c1 (stereo not drawn),0,15*,3,4,-1,4.4*
O=C(N/N=C/C=C\c1ccccc1[N+](=O)[O-])c1ccco1,0,2,2,1,3,1
N#Cc1cc2c(nc1SCC(=O)Nc1nccs1)CCCCC2,1.0*,21*,2,11*,2,7.7*
Cc1ccc(S(=O)(=O)N2C[C@H]3[C@H]4C(=O)N(c5ccccc5)C(=O)[C@H]4C[C@H](OC(=O)NCC4CCCCC4)[C@@]3(O)C2)cc1,-1,-1,-3,-1,-1,2
CC(C)NC(=O)C1C(c2ccc(C(F)(F)F)cc2)=Nc2ccccc2N1C(=O)c1cccc2ccccc12 (stereo not drawn),1.1*,9,1,5,x,1
COc1ccccc1NC(=O)Cc1nnc(SCC(=O)NC2CCCCC2C)n1C (stereo not drawn),-1,-1,-5,1,-1,0
COc1cccc(C2c3[nH]c4ccccc4c3CCN2Cc2cnc(C)s2)c1OC (stereo not drawn),1.1*,0,-1,3,0,0
O=C(Nc1nc2ccccc2[nH]1)c1ccc(OC(F)F)cc1,0,11*,2,3,-2,1
Nc1c(-c2ccc(Cl)cc2)nnn1-c1ccccc1,-1,11*,3,2,3,2
Cc1ccc(SCCC(=O)N2CCC(C)CC2)cc1,0,9,2,2,5.7*,1
O=C(CNC(=O)N1CC(=O)Nc2ccccc21)Nc1ccccc1F,1.0*,4,3,3,0,0
COc1ccc(Cl)cc1/C=C1/C(=O)ON=C1C,-1,0,-3,3,-1,1
O=C(COC(=O)C1CCC1)Nc1cc(S(=O)(=O)N2CCOCC2)ccc1Cl,-1,1,-1,-2,2,-1
CCn1c(SCC(=O)Nc2cccc(NC(C)=O)c2)nc2c([nH]c3ccccc32)c1=O,1.1*,4,2,1,0,-2
O=C(CC1CCCCC1)NCCOc1ccccc1,-2,5,6,-1,3,0
CC(C)CC(=O)N1CCC(O)(CS(=O)(=O)c2ccc(Cl)c(Cl)c2)CC1,-1,-1,-1,0,1,0
COc1ccc(C(=O)NNC(=S)NC(=O)c2ccc(OC)cc2)cc1,-1,3,-1,0,1,-1
N/C(=N\OC(=O)c1cc(Br)ccc1Cl)c1cccnc1,0,2,-1,5,3,1
